Laboratory results published in PubChem BioAssay (Tox21).
Inconclusive results are not listed. Active and inactive are the calls of the source. Unless noted, the call rests on the fitted dose curve.

Legend:
[1] = Nuclear factor erythroid 2-related factor 2/antioxidant responsive element (Nrf2/ARE) small molecule agonists: qHTS cell viability counter screen in human keratinocytes (AID 1919968; active means well fitted curve in the direction sought with a large enough effect in the repeat runs; an effect the other way counts as inactive or inconclusive; further: nearly all actives have a fitted effect of over 55% in size)
Procedure, shortened: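 Stably transfected HaCaT (KeratinoSens), 1,500/well. Test agents in DMSO were applied for 23 h, 37 C/5% CO2. CellTiter-Fluor was incubated 1 h before the fluorescence read.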

[2] = Nuclear factor erythroid 2-related factor 2/antioxidant responsive element (Nrf2/ARE) small molecule agonists: luciferase reporter gene qHTS assay in human keratinocytes (AID 1919969); further: nearly all actives have a fitted effect of over 35% in size
[3] = target: Gonadotropin-releasing hormone receptor (Homo sapiens) (UniProt P30968); assay: Human gonadotropin-releasing hormone receptor (GnRHR) small molecule agonists, calcium flux assay in GnRHR-HEK293 cells (AID 1920063); further: nearly all actives have a fitted effect of over 35% in size
Procedure, shortened: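 Stable human GnRHR HEK293 line. 18 h plating, then calcium dye for 1 h at 37 C. Agonist-mode compound addition from DMSO stocks; fluorescence monitored 3 min.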

[4] = target: KiSS-1 receptor (Homo sapiens) (UniProt Q969F8); assay: Human kisspeptin (KISS1R) small molecule agonists, calcium flux assay in KISS1R-HEK293 cells (AID 1920064; active means well fitted curve in the direction sought with a large enough effect in the repeat runs; an effect the other way counts as inactive or inconclusive)
Procedure, shortened: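 After overnight (18 h) culture at 37 C/5% CO2, human KISS1R-HEK293 cells received calcium dye for 1 h, then test compound; emission at 540 nm (excitation 480 nm) was tracked for 3 min.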

[5] = G protein-coupled receptor (GPCR) small molecule agonists, calcium flux assay: HEK293 wild type cell line counter screen (AID 1920065)
Procedure, shortened: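 Following 18 h incubation at 37 C/5% CO2, plates got calcium dye for 1 h; compounds, ATP or DMSO were then pinned in and fluorescence followed kinetically (480/540 nm).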

[6] = p53 small molecule agonists, cell-based qHTS assay with human liver microsomes (AID 1963577);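 further: p53 response element beta-lactamase reporter cells with liver microsomes plus NADPH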
Procedure, shortened: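 In this qHTS, p53 response-element beta-lactamase cells receive test compound together with a microsome/NADPH activating system (0.5 mg/mL final each) and are incubated 16 h at 37 C before LiveBLAzer fluorescence detection.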

[7] = p53 small molecule agonists, cell-based qHTS assay with rat liver microsomes (AID 1963578)
Procedure, shortened: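 Agonist mode in p53RE-bla reporter cells, with compounds co-incubated 16 h at 37 C alongside 0.5 mg/mL rat liver microsomes and 0.5 mg/mL NADPH (final), followed by a 2 h LiveBLAzer detection step.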

[8] = p53 small molecule agonists, cell-based qHTS assay with human liver microsomes: qHTS cell viability counter screen (AID 1963579); further: nearly all actives have a fitted effect of over 45% in size
Procedure, shortened: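 Metabolically activated exposure: compounds, human liver microsomes and NADPH (0.5 mg/mL final apiece) were added to p53RE-bla cells seeded 5 h earlier, left 16 h at 37 C, and then assessed for viability by CellTiter-Glo luminescence.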

[9] = p53 small molecule agonists, cell-based qHTS assay with rat liver microsomes: qHTS cell viability counter screen (AID 1963580); further: nearly all actives have a fitted effect of over 45% in size
Procedure, shortened: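 Counter screen for cytotoxicity under metabolic activation: rat liver microsomes and NADPH, 0.5 mg/mL final each, added with compounds to p53RE-bla HCT-116 cells; 16 h at 37 C, then ATP luminescence read.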

[10] = p53 small molecule agonists, cell-based qHTS assay: qHTS cell viability counter screen (AID 1963581); further: nearly all actives have a fitted effect of over 45% in size
Procedure, shortened: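 qHTS counter screen: 16 h compound exposure at 37 C of p53RE-bla HCT-116 cells (4,000 per well, seeded 5 h prior), cell viability by ATP luminescence.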

[11] = p53 small molecule agonists, cell-based qHTS assay (AID 1963582; active means well fitted activation curve with a large enough effect in the signal ratio in the repeat runs, not every such curve was filed as active; the % refers to the signal ratio)
Procedure, shortened: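 Measured: fluorescence from cleaved LiveBLAzer substrate. System: p53RE-bla cells, 16 h compound treatment at 37 C, 2 h substrate step at room temperature.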

[12] = target: 5-hydroxytryptamine receptor 2A (Homo sapiens) (UniProt P28223); assay: 5-hydroxytryptamine receptor 2A (HTR2A) small molecule antagonists, cell-based qHTS assay (AID 1963586); further: nearly all actives have a fitted effect of over 45% in size
Procedure, shortened: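 CHO cells stably expressing human HTR2A were plated for 18 h at 37 C, then loaded with calcium dye for 1 h. Compounds were preincubated 5 min at room temperature before DOI (4 nM solution) was added. Kinetic fluorescence was read for 3 min.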

[13] = target: 5-hydroxytryptamine receptor 2A (Homo sapiens) (UniProt P28223); assay: 5-hydroxytryptamine receptor 2A (HTR2A) small molecule agonists, cell-based qHTS assay (AID 1963587); further: nearly all actives have a fitted effect of over 30% in size
Procedure, shortened: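 HTR2A-CHO cells, plated 18 h at 37 C/5% CO2, dye-loaded 1 h at 37 C; compounds in DMSO added by pin tool (agonist mode). Intracellular calcium flux read as kinetic fluorescence on FDSS over 2 min at 1 s intervals.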

[14] = target: Muscarinic acetylcholine receptor M1 (Homo sapiens) (UniProt P11229); assay: Cholinergic receptor muscarinic 1 (CHRM1) small molecule antagonists, cell-based qHTS assay (AID 1963588); further: nearly all actives have a fitted effect of over 40% in size
Procedure, shortened: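 Compounds were tested at 15 concentrations in three independent runs. Dye-loaded CHRM1-CHO cells were exposed 5 min at room temperature before stimulation by acetylcholine added at 50nM. Intracellular calcium was read kinetically on FDSS for 3 min.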

[15] = target: Muscarinic acetylcholine receptor M1 (Homo sapiens) (UniProt P11229); assay: Cholinergic receptor muscarinic 1 (CHRM1) small molecule agonists, cell-based qHTS assay (AID 1963589); further: nearly all actives have a fitted effect of over 35% in size
Procedure, shortened: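 Kinetic fluorescence (1 s intervals) of calcium-sensitive dye in human M1 CHO cells after compound addition; cells pre-incubated 18 h at 37 C/5% CO2 and dye-loaded 1 h.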

[16] = cAMP Responsive Elements (CRE) small molecule agonists, cell-based qHTS assay (AID 1963590)
Procedure, shortened: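 Test agents in DMSO were incubated 3 h at 37 C/5% CO2 with CRE-bla HEK 293T cells seeded 18 h earlier; LiveBLAzer B/G FRET substrate was added and read after 2 h at room temperature.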

[17] = cAMP Responsive Elements (CRE) small molecule antagonists, cell-based qHTS assay (AID 1963591; active means well fitted inhibition curve with a large enough effect in the signal ratio in the repeat runs, not every such curve was filed as active; the % refers to the signal ratio)
Procedure, shortened: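 Reporter line CRE-bla HEK 293T in dialyzed-FBS DMEM; cells preincubated 18 h, treated 3 h with compound plus NKH477 (0.25 uM final); LiveBLAzer FRET, 2 h RT.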

[18] = target: Beta-2 adrenergic receptor (Homo sapiens) (UniProt P07550); assay: Adrenergic beta2 receptor (ADRB2) small molecule antagonists, cell-based qHTS assay (AID 1963592); further: series mostly up to about 92 µM; nearly all actives have a fitted effect of over 50% in size
Procedure, shortened: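 Assay format: CHO-ADRB2 cells, 18-20hr seeding at 37C/5% CO2, then compound plus 1nM isoproterenol agonist mix for 0.5hr RT. Homogeneous time-resolved fluorescence cAMP detection after 1hr, expressed as 665/615 nm ratio.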

[19] = target: D(2) dopamine receptor (Homo sapiens) (UniProt P14416); assay: Dopamine D2 receptor (DRD2) small molecule agonists, cell-based qHTS assay (AID 1963594); further: nearly all actives have a fitted effect of over 35% in size
Procedure, shortened: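 HEK293 cells stably expressing DRD2 were cultured 24 h at 37 C, then given Ro20-1724 (0.1 mM final) and compounds for 10 min at room temperature. NKH477 (200nM) was then added for 30 min. cAMP was read by HTRF.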

[20] = target: D(2) dopamine receptor (Homo sapiens) (UniProt P14416); assay: Dopamine D2 receptor (DRD2) small molecule antagonists, cell-based qHTS assay (AID 1963595; active means well fitted inhibition curve with a large enough effect in the signal ratio in the repeat runs, with a control signal flat; the % refers to the signal ratio)
Procedure, shortened: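 Antagonist mode in DRD2-HEK293 cells: after compound addition with 0.1 mM Ro20-1724, cells received quinpirole (12 nM) and NKH477 (200 nM) for 30 min at room temperature; HTRF cAMP read after 1 h detection.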
On the % scale 0 is the no-effect control and ±100 the full control effect.

Sequence of Muscarinic acetylcholine receptor M1 (Homo sapiens) (P11229 whole entry, looked up): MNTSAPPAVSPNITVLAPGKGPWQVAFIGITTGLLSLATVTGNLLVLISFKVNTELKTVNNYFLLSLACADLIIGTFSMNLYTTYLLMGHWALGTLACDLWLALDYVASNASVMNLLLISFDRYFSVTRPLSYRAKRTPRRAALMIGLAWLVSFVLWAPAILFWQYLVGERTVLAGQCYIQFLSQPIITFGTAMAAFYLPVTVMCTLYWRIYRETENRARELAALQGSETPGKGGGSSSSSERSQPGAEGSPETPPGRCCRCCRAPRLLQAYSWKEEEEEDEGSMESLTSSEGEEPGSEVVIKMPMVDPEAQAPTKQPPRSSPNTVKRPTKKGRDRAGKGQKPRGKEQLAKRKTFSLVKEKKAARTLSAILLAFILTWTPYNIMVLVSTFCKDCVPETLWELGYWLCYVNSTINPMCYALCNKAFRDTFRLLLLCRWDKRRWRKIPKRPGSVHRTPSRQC
Sequence of Gonadotropin-releasing hormone receptor (Homo sapiens) (P30968 whole entry, looked up): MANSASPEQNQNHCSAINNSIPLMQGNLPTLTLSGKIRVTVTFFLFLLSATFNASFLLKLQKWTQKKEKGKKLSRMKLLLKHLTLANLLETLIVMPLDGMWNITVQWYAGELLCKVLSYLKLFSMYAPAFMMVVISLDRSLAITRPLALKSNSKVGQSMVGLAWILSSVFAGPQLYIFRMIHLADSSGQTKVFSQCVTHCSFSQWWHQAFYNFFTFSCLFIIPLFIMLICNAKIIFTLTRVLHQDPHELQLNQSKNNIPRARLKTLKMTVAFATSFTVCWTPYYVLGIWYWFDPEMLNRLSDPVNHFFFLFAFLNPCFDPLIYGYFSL
Sequence of Beta-2 adrenergic receptor (Homo sapiens) (P07550 whole entry, looked up): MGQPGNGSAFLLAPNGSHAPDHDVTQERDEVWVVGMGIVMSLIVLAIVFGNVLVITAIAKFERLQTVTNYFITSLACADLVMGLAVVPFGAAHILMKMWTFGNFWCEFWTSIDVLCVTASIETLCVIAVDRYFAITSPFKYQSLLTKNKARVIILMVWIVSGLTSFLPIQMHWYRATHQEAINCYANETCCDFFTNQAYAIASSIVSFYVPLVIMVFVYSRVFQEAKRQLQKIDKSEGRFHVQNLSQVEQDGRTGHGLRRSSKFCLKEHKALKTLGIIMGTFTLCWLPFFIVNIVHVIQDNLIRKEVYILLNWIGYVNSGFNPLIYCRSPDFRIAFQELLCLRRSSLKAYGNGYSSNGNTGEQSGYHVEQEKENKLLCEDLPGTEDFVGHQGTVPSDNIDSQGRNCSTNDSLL
Sequence of KiSS-1 receptor (Homo sapiens) (Q969F8 whole entry, looked up): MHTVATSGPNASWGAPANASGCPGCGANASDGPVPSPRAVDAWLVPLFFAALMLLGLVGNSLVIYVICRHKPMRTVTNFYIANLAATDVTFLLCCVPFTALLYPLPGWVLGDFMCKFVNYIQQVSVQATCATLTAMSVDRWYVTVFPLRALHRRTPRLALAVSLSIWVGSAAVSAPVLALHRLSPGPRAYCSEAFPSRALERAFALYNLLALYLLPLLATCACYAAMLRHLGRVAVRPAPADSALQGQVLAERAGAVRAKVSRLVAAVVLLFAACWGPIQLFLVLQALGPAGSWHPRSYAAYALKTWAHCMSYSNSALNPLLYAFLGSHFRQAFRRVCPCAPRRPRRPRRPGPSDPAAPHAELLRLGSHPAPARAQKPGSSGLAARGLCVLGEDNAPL
Sequence of D(2) dopamine receptor (Homo sapiens) (P14416 whole entry, looked up): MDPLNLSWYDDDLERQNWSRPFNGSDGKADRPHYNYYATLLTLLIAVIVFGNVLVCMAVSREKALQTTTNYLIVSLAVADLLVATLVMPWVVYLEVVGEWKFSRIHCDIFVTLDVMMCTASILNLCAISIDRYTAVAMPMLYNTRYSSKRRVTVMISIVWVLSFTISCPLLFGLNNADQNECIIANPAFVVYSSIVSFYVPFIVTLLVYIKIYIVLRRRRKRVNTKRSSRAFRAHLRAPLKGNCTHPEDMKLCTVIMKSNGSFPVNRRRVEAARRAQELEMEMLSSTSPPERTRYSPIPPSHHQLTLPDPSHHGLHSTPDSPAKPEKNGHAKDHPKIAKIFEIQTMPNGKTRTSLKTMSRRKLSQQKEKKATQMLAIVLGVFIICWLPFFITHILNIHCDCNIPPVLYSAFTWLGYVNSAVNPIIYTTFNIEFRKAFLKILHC
Sequence of 5-hydroxytryptamine receptor 2A (Homo sapiens) (P28223 whole entry, looked up): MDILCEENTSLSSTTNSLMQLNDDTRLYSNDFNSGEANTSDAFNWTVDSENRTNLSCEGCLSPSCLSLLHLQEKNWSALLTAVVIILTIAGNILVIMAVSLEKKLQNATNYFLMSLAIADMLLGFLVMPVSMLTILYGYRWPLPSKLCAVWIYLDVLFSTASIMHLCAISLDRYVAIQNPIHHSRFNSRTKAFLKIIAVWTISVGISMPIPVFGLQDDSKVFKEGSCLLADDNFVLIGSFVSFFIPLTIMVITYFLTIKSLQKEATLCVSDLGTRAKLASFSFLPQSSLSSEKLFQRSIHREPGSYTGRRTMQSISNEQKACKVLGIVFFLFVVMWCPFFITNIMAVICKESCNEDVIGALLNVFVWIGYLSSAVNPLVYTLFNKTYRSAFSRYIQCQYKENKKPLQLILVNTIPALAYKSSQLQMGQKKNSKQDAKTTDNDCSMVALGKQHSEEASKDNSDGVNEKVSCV

CCOC(=O)/C=C/C(=O)OCC
inactive: Potency [1] | Potency [2] | Potency [3] | outcome [4] | outcome [5] | Potency [6] | Potency [7] | Potency [8] | Potency [9] | Potency [10] | Potency [11] | Potency [12] | Potency [13] | Potency [14] | Potency [15] | Potency [16] | Potency [17] | Potency [18] | Potency [19] | Potency [20]

CCCCC/C=C\CCC=O
inactive: Potency [1] | Potency [2] | Potency [3] | outcome [4] | outcome [5] | Potency [6] | Potency [7] | Potency [8] | Potency [9] | Potency [10] | Potency [11] | Potency [12] | Potency [13] | Potency [14] | Potency [15] | Potency [16] | Potency [17] | Potency [18] | Potency [19] | Potency [20]

SC1CCCCC1
inactive: Potency [1] | Potency [2] | Potency [3] | outcome [4] | outcome [5] | Potency [6] | Potency [7] | Potency [8] | Potency [9] | Potency [10] | Potency [11] | Potency [12] | Potency [13] | Potency [14] | Potency [15] | Potency [16] | Potency [17] | Potency [18] | Potency [19]

CC(=O)C1C(=O)C=C(C)OC1=O (stereo not drawn)
inactive: Potency [1] | Potency [2] | Potency [3] | outcome [4] | outcome [5] | Potency [6] | Potency [7] | Potency [8] | Potency [9] | Potency [10] | Potency [11] | Potency [12] | Potency [13] | Potency [14] | Potency [15] | Potency [16] | Potency [17] | Potency [18] | Potency [19] | Potency [20]

CC(=O)c1ccc(C(C)=O)cc1
inactive: Potency [1] | Potency [2] | Potency [3] | outcome [4] | outcome [5] | Potency [6] | Potency [7] | Potency [8] | Potency [9] | Potency [10] | Potency [11] | Potency [12] | Potency [13] | Potency [14] | Potency [15] | Potency [16] | Potency [17] | Potency [18] | Potency [19] | Potency [20]

OCCC(O)CO (stereo not drawn)
inactive: Potency [1] | Potency [2] | Potency [3] | outcome [4] | outcome [5] | Potency [6] | Potency [7] | Potency [8] | Potency [9] | Potency [10] | Potency [11] | Potency [12] | Potency [13] | Potency [14] | Potency [15] | Potency [16] | Potency [17] | Potency [18] | Potency [19] | Potency [20]

Cc1cnc(C)c(C)n1
inactive: Potency [1] | Potency [2] | Potency [3] | outcome [4] | outcome [5] | Potency [6] | Potency [7] | Potency [8] | Potency [9] | Potency [10] | Potency [11] | Potency [12] | Potency [13] | Potency [14] | Potency [15] | Potency [16] | Potency [17] | Potency [18] | Potency [19] | Potency [20]

Nc1nc(N)c(-c2ccccc2)s1
inactive: Potency [1] | Potency [2] | Potency [3] | outcome [4] | outcome [5] | Potency [6] | Potency [7] | Potency [8] | Potency [9] | Potency [10] | Potency [11] | Potency [12] | Potency [13] | Potency [14] | Potency [15] | Potency [16] | Potency [17] | Potency [18] | Potency [19] | Potency [20]

[O]=[Mo](=[O])=[O]
inactive: activity change, negative = cytotoxicity [1] 1.36% [at 19 µM] | activity, positive = activation [2] -5.06% [at 19 µM] | activity change [3] -0.246% [at 11.8 µM, hits give high values] | activation [4] -1.57% [at 15.8 µM] | activation [5] -0.132% [at 11.8 µM] | activation [6] -1.11% [at 13.5 µM] | activation [7] -0.845% [at 13.6 µM] | activity change, negative = cytotoxicity [8] 2.49% [at 13.5 µM] | activity change, negative = cytotoxicity [9] 5.17% [at 13.5 µM] | activity change, negative = cytotoxicity [10] 14.2% [at 13.5 µM] | activation [11] -2.07% [at 13.5 µM] | activity, negative = inhibition [12] -16.5% [at 12.7 µM] | activation [13] 4.75% [at 15.9 µM] | activity, negative = inhibition [14] 1.32% [at 12.6 µM] | activation [15] 0.586% [at 15.8 µM] | activation [16] 0.435% [at 19 µM] | activity change, negative = inhibition [17] 1.4% [at 18.9 µM] | activity change, negative = inhibition [18] -19.7% [at 19 µM] | activation [19] -0.0356% [at 19 µM] | activity change, negative = inhibition [20] -0.307% [at 18.9 µM]

CCCC(=O)OCCC(C)C
inactive: Potency [1] | Potency [2] | Potency [3] | outcome [4] | outcome [5] | Potency [6] | Potency [7] | Potency [8] | Potency [9] | Potency [10] | Potency [11] | Potency [12] | Potency [13] | Potency [14] | Potency [15] | Potency [16] | Potency [17] | Potency [18] | Potency [19] | Potency [20]

C[C@H]1C[C@H]2[C@@H]3CCC4=CC(=O)C=C[C@]4(C)[C@H]3C(=O)C[C@]2(C)[C@@]1(O)C(=O)CO
inactive: Potency [1] | Potency [2] | Potency [3] | outcome [4] | outcome [5] | Potency [6] | Potency [7] | Potency [8] | Potency [9] | Potency [10] | Potency [11] | Potency [12] | Potency [13] | Potency [14] | Potency [15] | Potency [16] | Potency [17] | Potency [18] | Potency [19] | Potency [20]

Cc1cccc2nccnc12
inactive: Potency [1] | Potency [2] | Potency [3] | outcome [4] | outcome [5] | Potency [6] | Potency [7] | Potency [8] | Potency [9] | Potency [10] | Potency [11] | Potency [12] | Potency [13] | Potency [14] | Potency [15] | Potency [16] | Potency [17] | Potency [18] | Potency [19] | Potency [20]

CCc1nccnc1C
inactive: Potency [1] | Potency [2] | Potency [3] | outcome [4] | outcome [5] | Potency [6] | Potency [7] | Potency [8] | Potency [9] | Potency [10] | Potency [11] | Potency [12] | Potency [13] | Potency [14] | Potency [15] | Potency [16] | Potency [17] | Potency [18] | Potency [19] | Potency [20]

Clc1cc(Cl)nc(Cl)n1
inactive: Potency [1] | Potency [2] | Potency [3] | outcome [4] | outcome [5] | Potency [6] | Potency [7] | Potency [8] | Potency [9] | Potency [10] | Potency [11] | Potency [12] | Potency [13] | Potency [14] | Potency [15] | Potency [16] | Potency [17] | Potency [18] | Potency [20]
